# Results reported in PubChem BioAssay (EPA / NIEHS).
# Inconclusive results are not listed. Calls of active or inactive are those of the source. How the source made its calls, unless noted: active means hit-call score of the fitted dose curve at least 0.9, where 1 is the maximum; inactive means score below 0.9.
# Legend:
# [1] = CCTE_Harrill_HTTr_Viability_PRF_DMEM_6hr: (Pilot) CCTE's 6-hour Cell Viability Assessment for the High-Throughput Transcriptomics (HTTr) Platform, in MCF-7 cells cultured phenol red-free DMEM + 10% charcoal-stripped fetal bovine serum, Harrill Lab (AID 2283976)
# Summary of the method: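 MCF-7 cells in phenol red-free DMEM with 10% charcoal-stripped FBS exposed 6 hours to an eight-point dilution series. Propidium iodide exclusion imaged; curves fitted bidirectionally against DMSO.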
# [2] = CCTE_Harrill_HTTr_Viability_PRF_DMEM_12hr: (Pilot) CCTE's 12-hour Cell Viability Assessment for the High-Throughput Transcriptomics (HTTr) Platform, in MCF-7 cells cultured in phenol red-free DMEM + 10% charcoal-stripped fetal bovine serum, Harrill Lab (AID 2283977)
# Summary of the method: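 MCF-7 cells in phenol red-free DMEM with 10% charcoal-stripped FBS exposed 12 hours to an eight-point dilution series. Viability assessed by high-content imaging of propidium iodide exclusion; bidirectional fit versus DMSO.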
# [3] = TOX21_TR_RXR_BLA_Antagonist_Followup_viability: Viability Assessment in the Tox21 Thyroid Hormone Receptor beta Retinoid X Receptor alpha (RXRa) Antagonism Beta-lactamase (BLA) Follow-Up Assay (AID 2283979; active means hit-call score of the fitted dose curve at least 0.9, where 1 is the maximum)
# Summary of the method: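 Follow-up compounds (11 concentrations, triplicate) were incubated 16 h at 37C/5% CO2 with HEK293T RXRa-bla cells seeded at 2,500/well in charcoal-stripped-serum medium. ATP content by CellTiter-Glo luminescence gave viability; curves fitted in both directions against DMSO.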
# [4] = CCTE_Harrill_HTTr_Viability_PRF_DMEM_24hr: (Pilot) CCTE's 24-hour Cell Viability Assessment for the High-Throughput Transcriptomics (HTTr) Platform, in MCF-7 cells cultured in phenol red-free DMEM + 10% charcoal-stripped fetal bovine serum, Harrill Lab (AID 2283980)
# Summary of the method: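 MCF-7 cells in phenol red-free DMEM with 10% charcoal-stripped FBS, eight-point dilution series, 24 h exposure. Membrane integrity by propidium iodide exclusion with high content imaging; bidirectional fit vs DMSO.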
# [5] = CCTE_Harrill_HTTr_Apoptosis_DMEM_6hr: (Pilot) CCTE's 6-hour Apoptosis Assessment for the High-Throughput Transcriptomics (HTTr) Platform, in MCF-7 cells cultured in DMEM + 10% fetal bovine serum, Harrill Lab (AID 2283981)
# Summary of the method: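 Caspase-3/7 activation read by high content imaging with CellEvent Caspase 3/7 Green in MCF-7 cells (DMEM + 10% FBS), 6 h after dosing; eight-point dilution series. Bidirectional fitting relative to DMSO baseline.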
# [6] = CCTE_Harrill_HTTr_Apoptosis_DMEM_12hr: (Pilot) CCTE's 12-hour Apoptosis Assessment for the High-Throughput Transcriptomics (HTTr) Platform, in MCF-7 cells cultured in DMEM + 10% fetal bovine serum, Harrill Lab (AID 2283982)
# Summary of the method: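 MCF-7 cells in DMEM + 10% FBS, exposed 12 h to an eight-point dilution series; caspase-3/7 activation imaged with CellEvent Green. Bidirectional fit versus DMSO.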
# [7] = CCTE_Harrill_HTTr_Apoptosis_DMEM_24hr: (Pilot) CCTE's 24-hour Apoptosis Assessment for the High-Throughput Transcriptomics (HTTr) Platform, in MCF-7 cells cultured in DMEM + 10% fetal bovine serum, Harrill Lab (AID 2283983)
# Summary of the method: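 MCF-7 cells in DMEM + 10% FBS, eight-point dilution series, 24 h exposure. Caspase-3/7 activation imaged by high-content imaging with CellEvent Caspase 3/7 Green. Bidirectional curve fitting against DMSO baseline.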
# [8] = CCTE_Harrill_HTTr_Apoptosis_PRF_DMEM_6hr: (Pilot) CCTE's 6-hour Apoptosis Assessment for the High-Throughput Transcriptomics (HTTr) Platform, in MCF-7 cells cultured phenol red-free DMEM + 10% charcoal-stripped fetal bovine serum, Harrill Lab (AID 2283984)
# Summary of the method: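 MCF-7 cells in phenol red-free DMEM + 10% charcoal-stripped FBS, eight-point dilution series, 6 h exposure. Caspase-3/7 activation imaged by high-content imaging with CellEvent Caspase 3/7 Green; bidirectional fit versus DMSO baseline.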
# [9] = CCTE_Harrill_HTTr_Apoptosis_PRF_DMEM_24hr: (Pilot) CCTE's 24-hour Apoptosis Assessment for the High-Throughput Transcriptomics (HTTr) Platform, in MCF-7 cells cultured in phenol red-free DMEM + 10% charcoal-stripped fetal bovine serum, Harrill Lab (AID 2283986)
# Summary of the method: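 MCF-7 cells in phenol red-free DMEM with 10% charcoal-stripped FBS, exposed 24 h across an eight-point dilution series. Caspase-3/7 activation imaged with CellEvent Green by high content imaging; bidirectional fitting against DMSO.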
# [10] = CCTE_Harrill_HTTr_Viability_MCF7: CCTE's 6-hour Cell Viability Assessment for the High-Throughput Transcriptomics (HTTr) Platform, in MCF-7 cells cultured in DMEM + 10% fetal bovine serum, Harrill Lab (AID 2284010)
# Summary of the method: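 Membrane integrity was scored by high-content imaging of propidium iodide dye exclusion after a 6 h exposure across an eight-point dilution series. Data were fitted bidirectionally relative to DMSO as negative control and baseline.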
# [11] = molecular target: Nucleoli Translocation, AR (gene 367) (UniProt P10275); assay: UPITT_HCI_U2OS_AR_TIF2_Nucleoli_Antagonist: University of Pittsburgh U2OS Androgen Receptor-Transcriptional Intermediary Factor 2 (AR-TIF2) Antagonism High Content Imaging Assay for Nucleoli Translocation (AID 2283997; active means hit-call score of the fitted dose curve at least 0.9, where 1 is the maximum)
# Sequence of Nucleoli Translocation, AR (gene 367) (P10275 whole entry, looked up): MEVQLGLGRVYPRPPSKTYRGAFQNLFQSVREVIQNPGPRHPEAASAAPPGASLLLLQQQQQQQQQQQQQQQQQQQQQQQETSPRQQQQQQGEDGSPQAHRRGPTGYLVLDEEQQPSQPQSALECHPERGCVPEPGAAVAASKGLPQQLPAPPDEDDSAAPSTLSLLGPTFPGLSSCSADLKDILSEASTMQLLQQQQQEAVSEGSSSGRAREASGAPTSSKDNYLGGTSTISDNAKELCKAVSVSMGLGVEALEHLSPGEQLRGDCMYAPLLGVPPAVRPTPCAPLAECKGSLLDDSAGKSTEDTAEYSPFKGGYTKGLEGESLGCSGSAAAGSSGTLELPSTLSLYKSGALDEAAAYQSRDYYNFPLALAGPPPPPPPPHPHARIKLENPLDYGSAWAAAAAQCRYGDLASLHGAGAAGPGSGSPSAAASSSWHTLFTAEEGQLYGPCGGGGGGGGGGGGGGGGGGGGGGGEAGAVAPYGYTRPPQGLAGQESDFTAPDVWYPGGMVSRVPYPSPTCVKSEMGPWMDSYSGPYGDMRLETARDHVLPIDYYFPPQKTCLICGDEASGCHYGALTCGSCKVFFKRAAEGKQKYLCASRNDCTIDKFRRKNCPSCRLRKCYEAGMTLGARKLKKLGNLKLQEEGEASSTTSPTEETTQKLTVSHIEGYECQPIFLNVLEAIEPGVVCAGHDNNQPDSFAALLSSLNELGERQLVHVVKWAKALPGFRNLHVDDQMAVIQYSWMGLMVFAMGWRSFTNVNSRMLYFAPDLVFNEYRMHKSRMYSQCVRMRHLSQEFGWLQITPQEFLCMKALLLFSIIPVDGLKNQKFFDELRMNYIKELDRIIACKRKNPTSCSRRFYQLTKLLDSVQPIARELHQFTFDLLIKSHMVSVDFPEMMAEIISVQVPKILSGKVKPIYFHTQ
# Summary of the method: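 Measured quantity was AR-RFP fluorescence localized to nucleoli in engineered U2OS cells also bearing TIF2-GFP, acquired on automated high-content imagers. Primary testing used 20 uM compound; actives were confirmed in triplicate wells.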
# [12] = molecular target: Nucleoli Translocation, AR (gene 367) (UniProt P10275); assay: UPITT_HCI_U2OS_AR_TIF2_Nucleoli_Agonist: University of Pittsburgh U2OS Androgen Receptor-Transcriptional Intermediary Factor 2 (AR-TIF2) Agonism High Content Imaging Assay for Nucleoli Translocation (AID 2283998; active means hit-call score of the fitted dose curve at least 0.9, where 1 is the maximum)
# Summary of the method: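 Red-tagged human androgen receptor co-expressed with GFP-tagged TIF2 serves as the binding reporter. Primary testing used 20 uM final (0.2% DMSO); follow-up dose response covered 0.195 to 50 uM final (0.5% DMSO).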
# [13] = molecular target: Ratio of Nucleoli Translocation and Cytoplasm, AR (gene 367) (UniProt P10275); assay: UPITT_HCI_U2OS_AR_TIF2_Nucleoli_Cytoplasm_Ratio_Agonist: University of Pittsburgh U2OS Androgen Receptor-Transcriptional Intermediary Factor 2 (AR-TIF2) Agonism High Content Imaging Assay for Ratio of Nucleoli Translocation and Cytoplasm (AID 2284000; active means hit-call score of the fitted dose curve at least 0.9, where 1 is the maximum;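 further: hits raise the red nucleolar to cytoplasm ratio above vehicle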)
# Sequence of Ratio of Nucleoli Translocation and Cytoplasm, AR (gene 367) (P10275 whole entry, looked up): as above
# Summary of the method: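 Read-out first: nucleolar-to-cytoplasm ratio of red (AR-RFP) signal, quantified by high-content imaging in U2OS cells co-expressing TIF2-GFP. Activity is scored as signal increase over DMSO. Single-point screening used 20 uM final (0.2% DMSO).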
# [14] = CCTE_Simmons_MITO_basal_resp_rate: CCTE's HepG2 Seahorse XF Respirometric Screening Assay at Basal Respiratory State, Simmons Lab (AID 2284001); conditions: actives raise or lower the signal
# Summary of the method: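 HepG2 respirometry; 7-pt titration 125 nM–100 uM final; kinetic OCR at 6 min intervals for 72 min; n=3 biological, technical singles; DMSO baseline, gain or loss fit; fenpyroximate (decrease) and 2,4-DNP (increase) controls.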
# [15] = CCTE_Simmons_MITO_max_resp_rate: CCTE's HepG2 Seahorse XF Respirometric Screening Assay at Maximal Respiratory State [uncoupled], Simmons Lab (AID 2284002); conditions: actives raise or lower the signal
# Summary of the method: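 Maximal respiration in HepG2 cells is recorded as OCR by Seahorse XF following FCCP injection. Compounds span 125 nM–100 uM final; activity is called in either direction against DMSO.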
# [16] = CCTE_Simmons_MITO_inhib_resp_rate: CCTE's HepG2 Seahorse XF Respirometric Screening Assay at Inhibited Respiratory State [full ETC block], Simmons Lab (AID 2284006); conditions: actives raise or lower the signal
# Summary of the method: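 HepG2 cells on Seahorse XF96; oxygen consumption measured after test compound, then FCCP, then rotenone/antimycin A injections over 72 min. Test chemicals at 7 concentrations, 125 nM–100 uM final. OCR fitted bidirectionally versus DMSO.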
# [17] = CCTE_Simmons_MITO_viability: CellTiter-Glo Viability Assessment for CCTE's HepG2 Seahorse XF Respirometric Screening Assay [post-hoc], Simmons Lab (AID 2284007; active means hit-call score of the fitted dose curve at least 0.9, where 1 is the maximum;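 on AC50: cells exposed to chemical for 90 min before the ATP read; actives lower ATP signal relative to DMSO baseline meaning reduced viability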)
# Summary of the method: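 HepG2 cells from the Seahorse XF respirometry run were exposed 90 min to a 7-point series, 125 nM–100 uM final, DMSO vehicle; ATP content then read by luciferase luminescence. Three biological replicates, technical singles; loss of signal fitted versus DMSO.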
# [18] = CCTE_Shafer_MEA_acute_spike_number: CCTE's Neural Acute Assay for Total Number of Spikes, Shafer Lab (AID 2284008);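 on AC50: curve fitted for decrease in spike count so AC50 reflects inhibitors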
# Summary of the method: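 Cortical neurons from rat, matured to DIV 13 or 15 on microelectrode arrays, are recorded at 37 C before and during 40-min exposure to 0.03-40 uM compound. Wells need >/= 10 active electrodes.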
# [19] = CCTE_Shafer_MEA_acute_firing_rate_mean: CCTE's Neural Acute Assay for Mean Firing Rate, Shafer Lab (AID 2284009);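 further: analyzed for loss of signal so actives lower firing rate relative to DMSO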
# Summary of the method: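 Percent change in well-mean firing rate was derived from extracellular spikes detected at 8x rms noise (300-5000 Hz band-pass) before and after a 40-min compound exposure. Cultures were primary rat cortical neurons, tested at 0.03-40 uM.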
# [20] = test system: DIO1 (gene 1733); assay: CCTE_GLTED_hDIO1: CCTE's human Deiodinase 1 (DIO1) Inhibition Assay, Great Lakes Toxicology and Ecology Division (GLTED) Lab (AID 2283987; active means hit-call score of the fitted dose curve at least 0.9, where 1 is the maximum;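 further: isolated human DIO1 enzyme in a cell-free setup rather than cells; enzyme activity read as free iodide liberated from substrate via Sandell-Kolthoff colorimetry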)
# Summary of the method: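 Cell-free hDIO1 assay, triplicate plates. Absorbance of the Sandell-Kolthoff reaction reports enzyme-liberated iodide; iodinated chemicals or nitrite, iron and thiocyanate may interfere.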
structure (smiles),measurement,setting,value
Nc1nc(Cl)nc2c1ncn2[C@H]1C[C@H](O)[C@@H](CO)O1,outcome,[1],inactive
same,outcome,[2],inactive
same,outcome,[3],inactive
same,outcome,[4],inactive
same,outcome,[5],inactive
same,outcome,[6],inactive
same,outcome,[7],inactive
same,outcome,[8],inactive
same,outcome,[9],inactive
same,outcome,[10],inactive
O=C1OC(c2ccc(O)cc2)(c2ccc(O)cc2)c2ccccc21,AC50,[11],86.2 µM (active)
same,AC50,[12],78.7 µM (active)
same,AC50,[13],77 µM (active)
same,AC50,[14],32.6 µM (active)
same,outcome,[15],inactive
same,outcome,[16],inactive
same,AC50,[17],9.92 µM (active)
same,outcome,[18],inactive
same,outcome,[19],inactive
same,outcome,[10],inactive
CCCCCCCCCCCCCCOS(=O)(=O)O,AC50,[20],85.7 µM (active)
same,outcome,[10],inactive
Cc1cc(SC2=C(O)C[C@@](CCc3ccc(N)cc3)(C(C)C)OC2=O)c(C(C)(C)C)cc1CO,AC50,[20],66.3 µM (active)
same,outcome,[11],inactive
same,outcome,[12],inactive
same,outcome,[13],inactive
same,outcome,[14],inactive
same,outcome,[15],inactive
same,outcome,[16],inactive
same,outcome,[17],inactive
same,outcome,[18],inactive
same,outcome,[19],inactive
same,outcome,[10],inactive
Cc1c(C)c2c(c(C)c1O)CCC(C)(COc1ccc(CC3SC(=O)NC3=O)cc1)O2 (stereo not drawn),outcome,[1],inactive
same,outcome,[2],inactive
same,outcome,[4],inactive
same,outcome,[5],inactive
same,outcome,[6],inactive
same,outcome,[7],inactive
same,outcome,[8],inactive
same,outcome,[9],inactive
same,AC50,[20],85.9 µM (active)
same,outcome,[12],inactive
same,outcome,[13],inactive
same,AC50,[14],3.22 µM (active)
same,AC50,[15],7.83 µM (active)
same,outcome,[16],inactive
same,AC50,[17],8.43 µM (active)
same,AC50,[18],3.97 µM (active)
same,AC50,[19],3.97 µM (active)
same,outcome,[10],inactive
C=CCCCCCCCCCCCC,outcome,[11],inactive
same,outcome,[12],inactive
same,outcome,[10],inactive
O=C(Oc1ccccc1)c1cccc(C(=O)Oc2ccccc2)c1,outcome,[11],inactive
same,outcome,[12],inactive
same,outcome,[13],inactive
same,outcome,[10],inactive
CCCCCCC(C=O)=Cc1ccccc1,outcome,[14],inactive
same,outcome,[15],inactive
same,outcome,[16],inactive
same,outcome,[17],inactive
same,outcome,[10],inactive
